# High-throughput results (PubChem BioAssay)
# This is a sample that favours compounds with a hit; in the whole collection about 1.2% have one here.
# Pemphigus Ab inh: inhibitors of pemphigus antibody binding to DSG3, primary screen, biochemical, bead-based, flow cytometry, scFv-GFP; Desmoglein-3 (Homo sapiens), P32926; binding (percent of control), % at 10 µM; 0.48% of 310,000 active; DSG3-coupled beads, scFv-anti-DSG3-GFP binding; active compounds read low;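 active = binding more than 3 SD below its plate's average and above zero; inconclusive = below that plate limit but binding exactly zero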;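 also: hits lower antibody fragment binding to DSG3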
# LAP4-GFP MLPCN: modulators of LAP4-GFP expression in yeast, primary screen, S. cerevisiae, multiplex flow cytometry, MLPCN library | GFP response vs DMSO, % at 10 µM | 3 h; median GFP as percent of DMSO wells | 0.34% of 320,000 active;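 active = GFP response vs DMSO above a set limit, about the screen mean plus 3 SD, cut at about 150% in these data; inconclusive = under 70 cell events counted for the yeast strain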
# RPL19A-GFP yeast: RPL19A-GFP expression modulators in yeast, primary screen, cell-based, S. cerevisiae, multiplex flow cytometry, MLPCN; percent response vs DMSO, % at 10 µM; AID 2025, 2009; S. cerevisiae RPL19A-GFP strain, 3 h; active compounds read low; 0.3% of 330,000 active;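 active = percent response vs DMSO below 50%; inconclusive = fewer than 70 events counted for the yeast strain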;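 also: median channel GFP fluorescence of the barcoded RPL19A-GFP strain; ratio of sample median GFP to plate DMSO average so 100% = DMSO; lower means less RPL19A-GFP as with rapamycin TOR inhibition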
# CIT2 TOR yeast: modulators of CIT2-GFP expression in yeast, primary screen, S. cerevisiae, GFP fusion, multiplex flow cytometry, MLPCN library. S. cerevisiae CIT2-GFP strain, 3 h; 100 means same as DMSO wells. GFP response vs DMSO, % at 10 µM. 0.065% of 320,000 active;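 active = GFP response relative to DMSO above a set limit, near the screen mean plus 3 SD, cut at about 150% in these data; inconclusive = Fewer than 70 cells measured for a yeast strain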;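 also: ratio of well median GFP fluorescence to mean of DMSO wells on the plate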
# MEP2 TOR yeast: modulators of MEP2-GFP levels in yeast, primary screen, S. cerevisiae, multiplex flow cytometry, MLPCN library; 0.51% of 330,000 active; GFP response vs DMSO, % at 10 µM; S. cerevisiae MEP2-GFP strain, 3 h; 100% = DMSO control level;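 active = GFP response versus DMSO above a set limit, roughly screen mean plus 3 SD, cut at about 180% in these data; inconclusive = fewer than 70 cells counted for a yeast strain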;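 also: median GFP fluorescence of the barcode-gated MEP2-GFP cells per well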
# AGP1-GFP MLPCN: modulators of AGP1-GFP expression in yeast TOR pathway, primary screen, cell-based, multiplex flow cytometry, S. cerevisiae, MLPCN library; 0.02% of 320,000 active; 3 h; GFP as percent of DMSO wells; GFP response vs DMSO, % at 10 µM;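 active = GFP response relative to DMSO above a set limit, near screen average plus 3 SD, cut at about 150% in these data; inconclusive = fewer than 70 cells counted for the yeast strain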;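 also: median GFP channel fluorescence of the gated AGP1 strain per well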
# Starred values were filed as active, the others as inactive; ? = inconclusive; · = not tested or not shown; [ ] = another dose, or the depositor's remark.
SMILES,Pemphigus Ab inh,LAP4-GFP MLPCN,RPL19A-GFP yeast,CIT2 TOR yeast,MEP2 TOR yeast,AGP1-GFP MLPCN
CN(C)CC1CSCCC1(O)c1ccc(C(F)(F)F)cc1 (stereo unspecified),81,95,106,94,101,101
COc1ccc(CCNCc2ccsc2)cc1OC,119,86,105,105,102,100
CCOC(=O)C(O)(c1ccc(NC(=S)NC(=O)c2ccc(Cl)cc2Cl)c(C)c1)C(F)(F)F (stereo unspecified),84,?,28*[may fluoresce violet],?,215*[may fluoresce violet],?
Clc1ccc(CNCCc2ccc3c(c2)OCO3)cc1,98,85,105,99,102,105
COc1ccc(CN2C(=O)NC(=O)/C(=C\c3cc(OC)c(OC)c(OC)c3)C2=O)cc1,104,97,95,91,95,95
CN1C(=O)/C(=C/c2cccn2-c2ccc3ccccc3c2)C(=O)NC1=S,79,113,90,88,94,50
COc1cc(/C=C/C(=O)c2c(O)n(CCc3ccccc3)c(=O)[nH]c2=O)ccc1O,105,125,117,105,585*,74
Cc1cccc2c1=NC(=O)/C(=C/c1c(O)[nH]c(=O)[nH]c1=O)C=2,·,92,106,105,103,101
CN(C)CC1CSCCC1(O)c1ccc(Cl)cc1 (stereo unspecified),99,91,45*[may fluoresce violet],?,205*[may fluoresce violet],?
CC(=O)OC1N=C(c2ccc(Cl)cc2)c2cc(Br)ccc2NC1=O (stereo unspecified),·,85,58,?,451*[may fluoresce violet],22
COc1ccc(CN2C(=O)C(CC(=O)NCc3ccco3)CC(C(=O)N(C)C)=C2C)cc1 (stereo unspecified),106,·,·,·,·,·
CCN(CC)c1ccc(/C=C2\C(=O)NC(=O)N(CC3CCCO3)C2=O)cc1 (stereo unspecified),109,90,108,101,108,108
COc1cc2c(c(OC)c1OC)-c1ccc(SC)c(=O)cc1C(N)CC2 (stereo unspecified),120,·,·,·,·,·
CN(C)[C@@H]1C(=O)C(C(N)=O)=C(O)[C@@]2(O)C(=O)C3=C(O)c4c(O)cccc4[C@@](C)(O)C3C[C@@H]12 (stereo partly specified),109,128,107,110,123,93
COc1cc2c(cc1OC)C(C(=O)NC(C)C)C1CCCCN1C2=O (stereo unspecified),89,113,31*[may fluoresce violet],?,498*[may fluoresce violet],?
O=C(Nc1ccccc1)OC1CN=C(N[N+](=O)[O-])NC1 (stereo unspecified),82,98,94,112,97,96
O=C(/C=C/c1ccccc1)c1c(O)n(CCc2ccccc2)c(=O)[nH]c1=O,·,93,99,100,106,91
COC(=O)C1=C(c2ccccc2)C[C@@H]2CC[C@H]1N2C(=O)NCCNC(C)=O,104,95,103,103,108,111
O=C1CCC[C@@H]2C[C@@]3(C[C@@H]4CCN1[C@H]24)Nc1cc(Cl)ccc1NC3=NCc1ccccc1,110,·,·,·,·,·
FC(F)(F)c1ccc(CNCCc2ccc3c(c2)OCO3)cc1,83*,95,108,99,109,102
COc1ccc(CN2C(=O)NC(=O)/C(=C\c3ccco3)C2=O)cc1,67*,85,82,·,102,90
O=C1NC(=S)N(c2ccccc2)C(=O)/C1=C/c1ccco1,112,157*,95,83,92,85
CN1C(=O)C(=Cc2ccc(SC3CCCCC3)o2)C(=O)N(C)C1=O,82,151*,95,83,92,92
CCOC(=O)NC1CCc2cc(OC)c(OC)c(OC)c2-c2ccc(OC)c(=O)cc21 (stereo unspecified),86,·,·,·,·,·
O=C1NC(=O)N(CCc2ccc(F)cc2)C(=O)/C1=C/c1ccco1,·,182*,95,100,97,88
SMILES,Pemphigus Ab inh,LAP4-GFP MLPCN,RPL19A-GFP yeast,CIT2 TOR yeast,MEP2 TOR yeast,AGP1-GFP MLPCN
COc1ccc2[nH]cc(C3=CCNCC3)c2c1,·,174*,109,171*,183*,97
CCOP(=S)(OCC)Oc1cc(C)oc(=O)c1,107,106,90,92,94,92
O=C1NC(=S)NC(=O)C1=Cc1cccn1-c1ccc(O)cc1,66*,·,·,·,·,·
CC(Cc1ccccc1)N(C)CC1C(=O)C2CCC1C2 (stereo unspecified),97,·,·,·,·,·
Cn1c(O)c(Cc2ccc(OCc3ccccc3)cc2)c(=O)n(C)c1=O,68*,104,108,99,113,99
COc1cc2c(c(OC)c1OC)-c1ccc(OC)c(=O)cc1C(N)CC2 (stereo unspecified),93,·,·,·,·,·
COc1cccc(CC(=O)N2CCN(Cc3cccc(Cl)c3)CC2)c1,-53*,107,105,98,111,100
Cc1ccc(/C=C2/C(=O)NC(=O)N(CCc3ccc(F)cc3)C2=O)o1,96,92,95,92,95,99
c1cc(CCN2CCCC2)ccn1,99,112,97,104,97,103
O=c1[nH]c(=O)n(Cc2ccc(F)cc2)c(O)c1C=NCCN1CCCCC1,·,146,78,111,179*,129
CCN(CC)c1ccc(/C=C/[N+](=O)[O-])cc1,222,160*,103,92,102,91
CC(=O)OC1N=C(c2ccccc2)c2cc(Br)ccc2NC1=O (stereo unspecified),102,106,112,113,105,114
COc1cccc(C2CCN(CC(=O)Nc3cc(Cl)ccc3OC)CC2O)c1 (stereo unspecified),100,93,103,107,103,99
O=c1[nH]c(=S)[nH]c(O)c1/C=C1/C=c2ccccc2=N1,83*,103,103,116,128,104
Cc1ccc(/C=C2\C(=O)NC(=O)N(CC3CCCO3)C2=O)s1 (stereo unspecified),100,191*,88,54,84,76
Cc1cc(C=C2C(=O)N(C)C(=S)N(C)C2=O)c(C)n1-c1ccncc1,107,157*,84,59,108,105
O=C(c1ccccc1)c1ccc(N=Nc2c(O)[nH]c(=O)[nH]c2=O)cc1,69*,75,100,?,227*[may fluoresce violet],12
O=c1[nH]c(=O)n(-c2ccccc2Cl)c(O)c1C=NCCN1CCCCC1,92,110,102,106,105,103
